From PubChem BioAssay AID1159580 (chemical genetic matrix, 2015)
Several values for one entry are separate records, joined by “and”; a condition that tells them apart may be missing. Equal entries are not always repeated. Screen size: about 5,500 compounds; about 2,000 (36%) were called active. Not shown: some 18% with an inconclusive outcome. Rule as the data show it: active = normalized growth mostly below about 0.91 (no sharp cut-off); inconclusive = no clear call, values can overlap the other calls; inactive = mostly above about 0.92. Some of the results follow.

Test: chemical genetic growth profiling, strain panel (AID 1159580);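 also: tested at 20 µM; growth read once vehicle control cultures reached saturation at 30 °C; 1 = growth at the plate median or of vehicle wells; lower values mean less growth of the strain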
Details: S. cerevisiae deletion strains, growth OD

Measured: normalized growth

CC1(C)C(=O)C=C[C@@]2(C)C1C[C@@H](O)[C@]1(C)C2CC[C@@]2(C)[C@H](c3ccoc3)OC(=O)[C@H]3O[C@]321 (stereo partly specified)
inactive: locus YAL021C, strain ccr4, active compounds read low 0.988 | locus YAL026C, strain drs2, active compounds read low 0.996 | locus YAL030W, strain snc1, active compounds read low 0.995 | locus YBL061C, strain skt5, active compounds read low 1 | locus YBR009C, strain hhf1, active compounds read low 1 | locus YBR021W, strain FUR4, active compounds read low 1 | locus YBR023C, strain chs3, active compounds read low 1.01 | locus YBR171W, strain sec66, active compounds read low 0.998 | locus YBR229C, strain ROT2, active compounds read low 0.939 | locus YBR231C, strain swc5, active compounds read low 1.01 | locus YBR279W, strain paf1, active compounds read low 1 | locus YCL011C, strain gbp2, active compounds read low 1.01 | locus YCL016C, strain dcc1, active compounds read low 1 | locus YCL029C, strain bik1, active compounds read low 0.969 | locus YCL061C, strain MRC1, active compounds read low 0.998 | locus YCL069W, strain vba3, active compounds read low 0.998 | locus YCR088W, strain abp1, active compounds read low 0.999 | locus YDL005C, strain med2, active compounds read low 0.999 | locus YDL035C, strain GPR1, active compounds read low 0.956 | locus YDL040C, strain nat1, active compounds read low 1 | locus YDL074C, strain BRE1, active compounds read low 0.958 | locus YDL101C, strain DUN1, active compounds read low 0.98 | locus YDL185W, strain tfp1, active compounds read low 0.954 | locus YDL192W, strain arf1, active compounds read low 0.979 | locus YDR001C, strain nth1, active compounds read low 0.985 | locus YDR069C, strain doa4, active compounds read low 1.01 | locus YDR101C, strain arx1, active compounds read low 0.97 | locus YDR137W, strain rgp1, active compounds read low 0.985 | locus YDR159W, strain sac3, active compounds read low 1.01 | locus YDR162C, strain NBP2, active compounds read low 0.949 | locus YDR195W, strain ref2 0.986 | locus YDR297W, strain sur2, active compounds read low 1 | locus YDR318W, strain mcm21, active compounds read low 0.972 | locus YDR334W, strain swr1, active compounds read low 0.995 | locus YDR335W, strain msn5, active compounds read low 0.996 | locus YDR388W, active compounds read low 0.996 | locus YDR392W, strain spt3, active compounds read low 1.01 | locus YDR502C, strain sam2, active compounds read low 1 | locus YEL003W, strain gim4, active compounds read low 1 | locus YEL037C, strain rad23, active compounds read low 0.995 | locus YEL061C, strain CIN8 (second series), active compounds read low 0.994 | locus YER015W, strain faa2, active compounds read low 0.99 | locus YER016W, strain bim1, active compounds read low 1 | locus YER110C, active compounds read low 0.968 | locus YER111C, strain swi4, active compounds read low 1 | locus YER155C, strain BEM2 (second series), active compounds read low 1 | locus YER155C, strain BEM2, active compounds read low 1.01 | locus YER167W, strain BCK2, active compounds read low 0.973 | locus YFR010W, strain ubp6, active compounds read low 0.984 | locus YGL078C, strain dbp3, active compounds read low 0.992 | locus YGL086W, strain mad1, active compounds read low 0.988 | locus YGL167C, strain pmr1, active compounds read low 1.01 | locus YGL173C, strain kem1, active compounds read low 1.01 | locus YGL227W, strain vid30, active compounds read low 1.01 | locus YGL240W, strain doc1, active compounds read low 1.01 | locus YGL248W, strain PDE1, active compounds read low 0.961 | locus YGL253W, strain hxk2, active compounds read low 1 | locus YGR135W, strain pre9, active compounds read low 1.04 | locus YGR229C, strain SMI1, active compounds read low 0.95 | locus YGR252W, strain gcn5, active compounds read low 0.965 | locus YHR013C, strain ard1, active compounds read low 1.01 | locus YHR027C, strain rpn1, active compounds read low 0.986 | locus YHR030C, strain SLT2, active compounds read low 0.966 | locus YHR079C, strain IRE1 (second series), active compounds read low 0.99 | locus YHR079C, strain IRE1, active compounds read low 0.936 | locus YHR094C, strain hxt1, active compounds read low 0.978 | locus YHR129C, strain ARP1, active compounds read low 0.987 | locus YHR142W, strain chs7, active compounds read low 1.01 | locus YHR200W, strain rpn10, active compounds read low 0.976 | locus YIL066C, strain RNR3, active compounds read low 0.94 | locus YIL073C, strain SPO22, active compounds read low 0.928 | locus YIL125W, strain kgd1, active compounds read low 0.985 | locus YIR030C, strain dcg1, active compounds read low 0.992 | locus YJL092W, strain hpr5, active compounds read low 0.999 | locus YJL095W, strain BCK1 (second series), active compounds read low 1 | locus YJL095W, strain BCK1, active compounds read low 1.01 and 0.956 | locus YJL115W, strain asf1, active compounds read low 0.997 | locus YJL129C, strain trk1, active compounds read low 0.991 | locus YJL134W, strain LCB3, active compounds read low 0.98 | locus YJL154C, strain vps35, active compounds read low 0.992 | locus YJL164C, strain tpk1, active compounds read low 1 | locus YJL166W, strain qcr8, active compounds read low 1.01 | locus YJL168C, strain set2, active compounds read low 0.998 | locus YJL187C, strain SWE1 (second series), active compounds read low 1 | locus YJL187C, strain SWE1, active compounds read low 1.02 | locus YJR043C, strain POL32, active compounds read low 0.937
